TDP-43 rescue = TDP-43 toxicity inhibition in yeast; yeast TDP-43 toxicity rescue, BacTiter-Glo growth, 24 h; Potency, µM (highest dose often 46.1 µM), actives largely listed as activators; 45,000 tested, 0.45% active; active = well fitted activation curve with a large enough effect; note: 0% is about no effect; nearly all actives have a fitted effect of over 55% in size
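TDP-43-expressing yeast, pregrown in raffinose, seeded at OD600 0.02 in galactose medium with compound for 24 hr at 30 deg C. Growth read by BacTiter-Glo luminescence, so rescue of toxicity appears as activation.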
* marks the source's active call; other numbers are inactive results. This is one part of a sample in which hits are shown more often than they occur. Potency is the fitted concentration of half-maximal effect.

`COc1ccc(Nc2nc3cc(-c4ccccc4C)sc3c(=O)n2C)cc1OC` gave TDP-43 rescue 20µM*.
`Cc1ccc(-c2noc(CN(C)C(=O)c3ccoc3C)n2)cc1` gave TDP-43 rescue inactive.
COc1ccc(-c2nc(S(=O)(=O)c3ccc(Cl)cc3)c(N3CCCCCC3)o2)cc1 was read as TDP-43 rescue inactive.
COc1ccc(Br)cc1C(=O)Nc1ccc(C(=O)O)cc1 was read as TDP-43 rescue 4.5µM*.
COc1ccc(Br)cc1C(=O)Nc1ccc(N2CCCC2)cc1 was read as TDP-43 rescue inactive.
For O=C(c1c[nH]c(C(=O)N2CCN(c3ccccc3F)CC2)c1)c1cccc(Cl)c1Cl the results were TDP-43 rescue 20µM*.
`O=C(N/N=C/C(Br)=C\c1ccccc1)c1ccco1` gave TDP-43 rescue 10µM*.
Cc1ccccc1NC(=O)c1sc2nc3c(cc2c1N)CCCC3 was read as TDP-43 rescue inactive.
Screening Cc1ccc(Cn2c(C)c3cnn(CC(=O)O)c(=O)c3c2C)cc1 returned TDP-43 rescue inactive.
For CCc1ccc(OCC(=O)N(Cc2ccco2)Cc2ccccc2Cl)cc1 the results were TDP-43 rescue inactive.
`O=C(Nc1ccc(N2CCOCC2)cc1)c1ccc(Br)o1` gave TDP-43 rescue inactive.
For CSc1nc2sc3c(c2c(=O)n1-c1ccc(C)cc1)CCCC3 the results were TDP-43 rescue inactive.
For CCNC(=S)Nc1ccc(Cl)cc1 the results were TDP-43 rescue inactive.
`COCCN=c1scc(-c2cc(OC)ccc2OC)n1/N=C/c1c[nH]c2ccccc12` gave TDP-43 rescue 20µM*.
Screening Cc1c(/C=N\NC(=O)C2COc3ccccc3O2)c2ccccc2n1C (centres undefined) returned TDP-43 rescue inactive.
O=C(COC(=O)c1ccccc1Br)NC1CCCC1 was read as TDP-43 rescue inactive.
O=C(NCCC1=CCCCC1)c1ccc2c(c1)N(Cc1ccccc1)C(=O)c1ccccc1S2(=O)=O was read as TDP-43 rescue inactive.
COc1ccc(NCc2ccc([N+](=O)[O-])s2)c(OC)c1 was read as TDP-43 rescue 13µM*.
For CC(=O)OC[C@H]1COc2ccc3ccccc3c2[C@H]1N(C)C(C)=O the results were TDP-43 rescue inactive.
COC(=O)c1c(C)nn(-c2ccc(F)cc2)c1-n1cccc1 was read as TDP-43 rescue inactive.
Cc1occc1C(=O)N/N=C/C(Br)=C\c1ccccc1 was read as TDP-43 rescue inactive.
N/C(=N\OC(=O)Cc1ccc([N+](=O)[O-])cc1)c1ccc([N+](=O)[O-])cc1 was read as TDP-43 rescue inactive.
Screening Cc1sc(NC(=O)c2ccco2)nc1-c1ccccc1 returned TDP-43 rescue 13µM*.
For COc1ccc(-c2c(C#N)c(SCC(=O)Nc3ccccc3C)nc(C)c2C(=O)Nc2ccccc2)cc1OC the results were TDP-43 rescue inactive.
`CNC(CC(=O)c1ccc([N+](=O)[O-])cc1)C(Cl)(Cl)Cl` (centres undefined) gave TDP-43 rescue inactive.
Screening CCOc1ccc(CCNC(=O)C2=C(C)C(=O)OC23CCCCC3)cc1 returned TDP-43 rescue inactive.
`O=C(NC1CCCCCC1)C(Cc1ccccc1)n1cccc1` (centres undefined) gave TDP-43 rescue inactive.
For Cc1ccccc1S(=O)Cc1ccc(C(=O)N2CCN(c3cccc(C)c3C)CC2)o1 (centres undefined) the results were TDP-43 rescue 20µM*.
`CC(=O)c1c(C)[nH]c(C(=O)Nc2nc(-c3ccccc3)c(C)s2)c1C` gave TDP-43 rescue inactive.
Screening O=Cc1cn(CC(=O)N2CCCCC2)c2ccccc12 returned TDP-43 rescue inactive.
`COC(=O)Cn1c(=O)c2cccn2c2cccnc21` gave TDP-43 rescue inactive.
COc1ccc(-c2noc(CN(C(=O)C(C)Oc3ccc(C)cc3)C(C)C)n2)cc1 (centres undefined) was read as TDP-43 rescue 20µM*.
CC1CCCN(CC(=O)NNC(=O)COc2ccc(Br)cc2)C1 (centres undefined) was read as TDP-43 rescue inactive.
Screening O=C(NCCc1nc2ccccc2n1Cc1ccc(Cl)cc1Cl)c1ccco1 returned TDP-43 rescue inactive.
`CCC(Oc1ccccc1)C(=O)Nc1ccc(O)c(-c2nc3cc(C)ccc3o2)c1` (centres undefined) gave TDP-43 rescue inactive.
CCc1cccc(C)c1NC(=O)CCCSc1nc2ccccc2s1 was read as TDP-43 rescue inactive.
N#Cc1nc(-c2ccc(OCc3ccccc3)cc2)oc1NCc1ccco1 was read as TDP-43 rescue inactive.
COc1cccc(N2CCN(c3c4c(nc5nncn35)CCC4)CC2)c1 was read as TDP-43 rescue inactive.
For CCN(c1ccc(C)cc1)S(=O)(=O)c1nnc(NC(=O)C2CCCCC2)s1 the results were TDP-43 rescue inactive.
Screening COc1ccc(OC)c(CCNC(=O)C2=C(C)C(=O)OC23CCC(C)CC3)c1 (centres undefined) returned TDP-43 rescue inactive.
COc1cccc(NC(=O)CSc2nc(C)c(Cc3ccccc3)c(=O)[nH]2)c1 was read as TDP-43 rescue inactive.
`O=C(Cc1ccccc1F)NCC(=O)Nc1ccccc1Br` gave TDP-43 rescue inactive.
`COc1cc(NC(=O)c2cc(C3CC3)nc3c2c(C)nn3-c2ccc(C)cc2)cc(OC)c1` gave TDP-43 rescue inactive.
For COc1ccc(-n2ncc3c2ncn2nc(COc4ccc(Cl)cc4)nc32)cc1 the results were TDP-43 rescue inactive.
Screening O=C(c1ccc2c(c1)N(Cc1ccccc1)C(=O)c1ccccc1S2(=O)=O)N1CCOCC1 returned TDP-43 rescue inactive.
`COc1ccccc1CC(=O)Nc1nc(-c2ccc(F)c(F)c2)cs1` gave TDP-43 rescue 13µM*.
Screening O=C(Cn1cc(C(F)(F)F)ccc1=O)N1CCCc2ccccc21 returned TDP-43 rescue inactive.
COC(=O)CSc1nc(C)cc(C)c1C#N was read as TDP-43 rescue inactive.
`O=C(NCc1cccc(Cl)c1)c1ccc(-c2cccnc2)c2ccoc12` gave TDP-43 rescue 14µM*.
CCCN(CC(=O)Nc1ccc(F)c(F)c1F)C(=O)c1ccc2c(c1)NC(=O)CS2 was read as TDP-43 rescue inactive.
Screening CC(Oc1ccc(F)cc1)C(=O)Nc1cc(-c2ccc(F)c(F)c2)no1 (centres undefined) returned TDP-43 rescue inactive.
